Results on 7 compounds are retold here after PubChem BioAssay.

The source made the active and inactive calls.

Assay [1] relates to PRMT1 (protein arginine N-methyltransferase 1). Description: PRMT1 binders on small-molecule microarrays, primary screen, biochemical, small-molecule microarray, 635 nm fluorescence (AID 1088).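 Also: binding of Prmt1 protein to compounds spotted on small-molecule microarray slides.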 The following applies: small-molecule microarray binding, higher = more signal.
Assay [2] in a line: yeast growth modulation, basal conditions, primary screen, YJM789 clinical isolate, OD600, 24 h (AID 1089).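 Also: growth of clinical yeast isolate S. cerevisiae YJM 789 seeded 1000 cells per well; test concentration not given here.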 Conditions: S. cerevisiae YJM789 growth, higher = more signal, called active from +8 up or from −8 down.
The nature of assay [3]: fission yeast growth modulation, primary screen, strain 972, OD600, 24 h, no modulator (AID 1090).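 Also: basal condition with compound alone and no growth modifier present; test concentration not given here.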 Conditions: S. pombe 972 growth, higher = more signal, called active from +8 up or from −8 down.
The nature of assay [4]: S. cerevisiae growth modulation with rapamycin, primary screen, strain BY4716, OD600, 96 h (AID 1091). Also: test concentration not given here. The following applies: higher = more signal, called active from +8 up or from −8 down.
Assay [5] addresses Torsin-1A-interacting protein 2 (Homo sapiens) (UniProt Q8NFQ8). As to the kind of experiment: LULL1 binders on small-molecule microarray, primary screen, cell lysate, human LULL1 lysate, 635/667 nm fluorescence (AID 1092).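 Also: probe is lysate of COS7 cells overexpressing human LULL1; score merges per-feature 667 nm fluorescence with signal-to-noise.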 Conditions: hLULL1 lysate binding, 635 nm fluorescence, higher = more signal.
Assay [6] can be described thus: E. coli growth modulation, two-sided OD650, primary screen, E. coli filamentation project, strain DRC41, 24 h (AID 1093).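 Also: MC1000 strain lacking acrAB efflux and sulA so SOS filamentation is blocked; test concentration not given here.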 Conditions: OD650, 24 h, higher = more signal, called active from +8 up or from −8 down.
Assay [7] can be described thus: small-molecule microarray binders of probe aLefty2, primary screen, biochemical, biotinylated probe, 635/667 nm fluorescence (AID 1094).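 Also: score merges spot fluorescence near 667 nm with spot signal-to-noise ratio.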 Conditions: higher = more signal.
Assay [8] relates to Noggin (protein binding on small-molecule microarray). As to the kind of experiment: Noggin binders on small-molecule microarray, primary screen, biochemical, 635/667 nm fluorescence (AID 1095).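 Also: score merges 667 nm feature fluorescence with signal to noise over triplicate slides.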 Conditions: 635 nm fluorescence, higher = more signal.
Assay [9] addresses Neurogenic locus notch homolog protein 3 (Homo sapiens) (UniProt Q9UM47). Description: NOTCH3 binders on small-molecule microarray, primary screen, biochemical, 635/667 nm fluorescence (AID 1096). The following applies: NOTCH3 binding, 635 nm fluorescence, higher = more signal.
Assay [10] can be described thus: small-molecule microarray binders of probe aEGFR, primary screen, biochemical, biotinylated probe, 635/667 nm fluorescence (AID 1097).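 Also: probe is a biotinylated anti-EGFR antibody binding compounds printed on slides; score combines fluorescence near 667 nm and signal to noise of each spot.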 The following applies: higher = more signal.
The test system of assay [11] is Plasmodium falciparum Sir2 (PF13_0152, Sir2A). Description: pfSir2 binders on small-molecule microarrays, primary screen, biochemical, small-molecule microarray, 635 nm fluorescence (AID 1098).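 Also: score merges spot fluorescence intensity with its signal-to-noise ratio.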 Conditions: small-molecule microarray binding, fluorescence 635 nm; higher = more signal.
Assay [12] is described as follows: small-molecule microarray binders of probe aDKK1, primary screen, biochemical, biotinylated probe, 635/667 nm fluorescence (AID 1099).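 Also: score merges 667nm spot fluorescence with signal to noise across triplicate slides; reference of the scale not given here.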 Conditions: higher = more signal.
Assay [13] can be described thus: small-molecule microarray binders of probe aCHRDL2, primary screen, biochemical, biotinylated probe, 635/667 nm fluorescence (AID 1100). Conditions: higher = more signal.
Assay [14] can be described thus: splicing luciferase reporter signal modulators, primary screen, spliceosome inhibition project, cell-based, HEK293, splice +/- reporter (AID 1101).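 Also: HEK293 cells carrying a splicing-competent luciferase reporter gene; test concentration not given here.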 Conditions: luminescence, 24 h, higher = more signal, called active from +8 up or from −8 down. On the technique in general: Reporter assays use an easily measured gene product as a stand-in for the process of interest.

The target in assay [15] is Fibroblast growth factor 10 (Homo sapiens) (UniProt O15520). Description: FGF10 binders on small-molecule microarrays, primary screen, biochemical, small-molecule microarray, 635 nm fluorescence (AID 1102). Conditions: FGF10 binding, fluorescence 635 nm, higher = more signal.
The test system of assay [16] is glycogen synthase kinase-3 (GSK3A per assay name; protocol says GSK3B). As to the kind of experiment: GSK3 binders on small-molecule microarrays, primary screen, biochemical, small-molecule microarray, 635 nm fluorescence, GSK3A (AID 1103). Also: the record names both GSK3A and GSK3B. The following applies: small-molecule microarray binding, fluorescence 635 nm; higher = more signal.
Assay [17] concerns the target Epidermal growth factor receptor (Homo sapiens) (UniProt P00533). Description: EGFR binders on small-molecule microarrays, primary screen, biochemical, small-molecule microarray, 635 nm fluorescence (AID 1104).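 Also: score merges 667 nm emission intensity with spot signal to noise over triplicate slides.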 Conditions: EGFR binding, higher = more signal.
The target of assay [18] is Follistatin-related protein 3 (Homo sapiens) (UniProt O95633). As to the kind of experiment: FSTL3 binders on small-molecule microarrays, primary screen, biochemical, small-molecule microarray, 635 nm fluorescence (AID 1105).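 Also: score merges emission near 667 nm and signal to noise per printed spot across three slides.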 The following applies: FSTL3 binding, higher = more signal.
Assay [19] addresses Dickkopf-related protein 1 (Homo sapiens) (UniProt O94907). As to the kind of experiment: DKK1 binders on small-molecule microarrays, primary screen, biochemical, small-molecule microarray, 635 nm fluorescence scan (AID 1106).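 Also: score merges emission near 667 nm with signal to noise over three replicate slides.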 Conditions: DKK1 binding, higher = more signal.
For assay [20], the system named is Inhibin beta A chain (activin A). Description: INHBA (activin A) binders on microarrays, primary screen, biochemical, small-molecule microarray, 635 nm fluorescence scan (AID 1107).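 Also: mouse activin A protein probed at 4.33 µg/mL on printed slides; score merges bound-protein fluorescence near 667 nm with spot signal-to-noise.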 Conditions: small-molecule microarray binding, higher = more signal.

Fibroblast growth factor 10 (Homo sapiens), sequence (O15520 whole entry, looked up): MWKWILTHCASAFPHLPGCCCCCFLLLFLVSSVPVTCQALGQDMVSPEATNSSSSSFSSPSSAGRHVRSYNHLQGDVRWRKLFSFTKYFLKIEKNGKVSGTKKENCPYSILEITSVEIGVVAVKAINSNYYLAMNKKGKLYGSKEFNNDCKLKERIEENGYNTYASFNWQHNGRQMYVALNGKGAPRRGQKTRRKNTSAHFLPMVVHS
Neurogenic locus notch homolog protein 3 (Homo sapiens), sequence (Q9UM47 whole entry, looked up): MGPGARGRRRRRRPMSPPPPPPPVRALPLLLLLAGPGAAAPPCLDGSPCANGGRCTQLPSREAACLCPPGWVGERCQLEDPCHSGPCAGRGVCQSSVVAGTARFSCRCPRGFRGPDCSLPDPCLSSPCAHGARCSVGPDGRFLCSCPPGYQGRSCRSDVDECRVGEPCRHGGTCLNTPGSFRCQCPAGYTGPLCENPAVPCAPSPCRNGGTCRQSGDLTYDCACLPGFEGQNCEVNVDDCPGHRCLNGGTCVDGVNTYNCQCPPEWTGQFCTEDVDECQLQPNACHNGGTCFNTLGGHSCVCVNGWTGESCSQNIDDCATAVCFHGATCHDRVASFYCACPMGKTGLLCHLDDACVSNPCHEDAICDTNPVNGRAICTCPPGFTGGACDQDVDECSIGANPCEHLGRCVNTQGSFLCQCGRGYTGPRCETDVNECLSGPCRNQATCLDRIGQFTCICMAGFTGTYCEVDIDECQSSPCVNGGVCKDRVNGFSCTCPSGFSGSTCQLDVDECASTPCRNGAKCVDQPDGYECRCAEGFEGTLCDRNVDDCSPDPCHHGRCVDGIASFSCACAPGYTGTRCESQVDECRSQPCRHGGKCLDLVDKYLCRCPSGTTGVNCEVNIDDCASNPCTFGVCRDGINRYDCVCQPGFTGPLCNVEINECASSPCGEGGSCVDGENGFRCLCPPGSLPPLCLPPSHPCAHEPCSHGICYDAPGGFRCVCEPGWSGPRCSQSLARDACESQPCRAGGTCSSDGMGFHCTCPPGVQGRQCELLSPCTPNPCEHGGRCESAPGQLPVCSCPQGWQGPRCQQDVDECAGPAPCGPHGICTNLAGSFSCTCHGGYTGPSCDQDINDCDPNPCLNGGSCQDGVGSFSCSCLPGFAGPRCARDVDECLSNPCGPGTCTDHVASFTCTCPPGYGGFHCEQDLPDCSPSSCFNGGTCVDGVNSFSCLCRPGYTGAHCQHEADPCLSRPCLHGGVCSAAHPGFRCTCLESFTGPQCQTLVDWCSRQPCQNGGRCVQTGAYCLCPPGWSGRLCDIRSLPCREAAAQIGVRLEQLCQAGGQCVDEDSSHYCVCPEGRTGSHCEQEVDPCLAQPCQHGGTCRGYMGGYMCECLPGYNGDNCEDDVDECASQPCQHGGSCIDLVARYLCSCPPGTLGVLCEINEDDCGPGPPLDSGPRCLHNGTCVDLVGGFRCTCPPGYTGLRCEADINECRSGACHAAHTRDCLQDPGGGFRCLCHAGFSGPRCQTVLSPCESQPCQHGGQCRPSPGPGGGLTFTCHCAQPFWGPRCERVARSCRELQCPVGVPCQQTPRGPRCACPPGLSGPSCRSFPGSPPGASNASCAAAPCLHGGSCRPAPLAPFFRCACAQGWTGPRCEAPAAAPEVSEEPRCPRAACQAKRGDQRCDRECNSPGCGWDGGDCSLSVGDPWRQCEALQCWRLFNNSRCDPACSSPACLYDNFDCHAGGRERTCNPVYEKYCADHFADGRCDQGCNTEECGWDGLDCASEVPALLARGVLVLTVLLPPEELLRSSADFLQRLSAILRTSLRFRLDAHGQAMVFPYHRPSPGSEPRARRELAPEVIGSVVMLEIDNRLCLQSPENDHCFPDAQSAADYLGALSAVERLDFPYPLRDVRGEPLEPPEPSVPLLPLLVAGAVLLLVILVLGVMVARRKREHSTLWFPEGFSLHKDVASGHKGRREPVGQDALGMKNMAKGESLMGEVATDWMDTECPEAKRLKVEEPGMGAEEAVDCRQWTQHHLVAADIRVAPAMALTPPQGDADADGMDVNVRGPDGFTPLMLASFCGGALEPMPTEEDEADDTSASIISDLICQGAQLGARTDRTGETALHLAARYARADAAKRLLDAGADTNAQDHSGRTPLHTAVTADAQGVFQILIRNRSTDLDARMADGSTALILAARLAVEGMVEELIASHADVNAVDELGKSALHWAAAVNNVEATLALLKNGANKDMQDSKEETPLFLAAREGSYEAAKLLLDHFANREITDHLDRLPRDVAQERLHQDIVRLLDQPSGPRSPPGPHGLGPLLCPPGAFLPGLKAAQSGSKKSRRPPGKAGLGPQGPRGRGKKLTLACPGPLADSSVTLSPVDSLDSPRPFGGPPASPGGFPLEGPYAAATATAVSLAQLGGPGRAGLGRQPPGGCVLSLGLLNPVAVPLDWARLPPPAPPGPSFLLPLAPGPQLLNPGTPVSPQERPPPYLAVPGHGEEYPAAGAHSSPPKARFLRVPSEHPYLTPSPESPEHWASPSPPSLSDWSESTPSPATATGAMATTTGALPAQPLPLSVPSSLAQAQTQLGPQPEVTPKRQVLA
Torsin-1A-interacting protein 2 (Homo sapiens), sequence (Q8NFQ8 whole entry, looked up): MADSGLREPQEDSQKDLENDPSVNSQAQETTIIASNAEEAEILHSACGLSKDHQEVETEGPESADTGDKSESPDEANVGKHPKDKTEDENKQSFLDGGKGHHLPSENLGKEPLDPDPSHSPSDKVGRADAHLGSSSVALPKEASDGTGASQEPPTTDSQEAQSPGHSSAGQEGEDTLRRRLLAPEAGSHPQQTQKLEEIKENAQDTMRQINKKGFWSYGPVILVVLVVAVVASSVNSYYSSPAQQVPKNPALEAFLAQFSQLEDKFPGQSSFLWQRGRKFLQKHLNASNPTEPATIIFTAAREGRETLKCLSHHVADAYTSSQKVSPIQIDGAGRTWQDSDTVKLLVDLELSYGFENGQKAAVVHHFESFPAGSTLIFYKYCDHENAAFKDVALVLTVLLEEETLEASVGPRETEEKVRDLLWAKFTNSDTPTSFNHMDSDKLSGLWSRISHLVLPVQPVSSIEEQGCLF
Follistatin-related protein 3 (Homo sapiens), sequence (O95633 whole entry, looked up): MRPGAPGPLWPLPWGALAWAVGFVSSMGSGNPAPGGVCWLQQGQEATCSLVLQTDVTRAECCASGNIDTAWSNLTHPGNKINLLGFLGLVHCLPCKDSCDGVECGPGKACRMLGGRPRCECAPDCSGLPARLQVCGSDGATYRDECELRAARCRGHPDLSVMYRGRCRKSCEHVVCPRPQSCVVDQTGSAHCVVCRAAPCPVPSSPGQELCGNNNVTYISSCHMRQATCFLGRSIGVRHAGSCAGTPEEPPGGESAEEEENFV
Dickkopf-related protein 1 (Homo sapiens), sequence (O94907 whole entry, looked up): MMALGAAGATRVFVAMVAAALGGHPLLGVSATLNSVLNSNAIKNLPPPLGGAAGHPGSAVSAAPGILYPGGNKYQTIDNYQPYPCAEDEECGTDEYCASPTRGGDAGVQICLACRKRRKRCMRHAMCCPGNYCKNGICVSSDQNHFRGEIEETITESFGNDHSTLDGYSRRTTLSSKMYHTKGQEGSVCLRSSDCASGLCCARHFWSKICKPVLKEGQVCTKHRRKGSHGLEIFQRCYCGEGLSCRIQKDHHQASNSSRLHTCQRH
Epidermal growth factor receptor (Homo sapiens), sequence (P00533 whole entry, looked up): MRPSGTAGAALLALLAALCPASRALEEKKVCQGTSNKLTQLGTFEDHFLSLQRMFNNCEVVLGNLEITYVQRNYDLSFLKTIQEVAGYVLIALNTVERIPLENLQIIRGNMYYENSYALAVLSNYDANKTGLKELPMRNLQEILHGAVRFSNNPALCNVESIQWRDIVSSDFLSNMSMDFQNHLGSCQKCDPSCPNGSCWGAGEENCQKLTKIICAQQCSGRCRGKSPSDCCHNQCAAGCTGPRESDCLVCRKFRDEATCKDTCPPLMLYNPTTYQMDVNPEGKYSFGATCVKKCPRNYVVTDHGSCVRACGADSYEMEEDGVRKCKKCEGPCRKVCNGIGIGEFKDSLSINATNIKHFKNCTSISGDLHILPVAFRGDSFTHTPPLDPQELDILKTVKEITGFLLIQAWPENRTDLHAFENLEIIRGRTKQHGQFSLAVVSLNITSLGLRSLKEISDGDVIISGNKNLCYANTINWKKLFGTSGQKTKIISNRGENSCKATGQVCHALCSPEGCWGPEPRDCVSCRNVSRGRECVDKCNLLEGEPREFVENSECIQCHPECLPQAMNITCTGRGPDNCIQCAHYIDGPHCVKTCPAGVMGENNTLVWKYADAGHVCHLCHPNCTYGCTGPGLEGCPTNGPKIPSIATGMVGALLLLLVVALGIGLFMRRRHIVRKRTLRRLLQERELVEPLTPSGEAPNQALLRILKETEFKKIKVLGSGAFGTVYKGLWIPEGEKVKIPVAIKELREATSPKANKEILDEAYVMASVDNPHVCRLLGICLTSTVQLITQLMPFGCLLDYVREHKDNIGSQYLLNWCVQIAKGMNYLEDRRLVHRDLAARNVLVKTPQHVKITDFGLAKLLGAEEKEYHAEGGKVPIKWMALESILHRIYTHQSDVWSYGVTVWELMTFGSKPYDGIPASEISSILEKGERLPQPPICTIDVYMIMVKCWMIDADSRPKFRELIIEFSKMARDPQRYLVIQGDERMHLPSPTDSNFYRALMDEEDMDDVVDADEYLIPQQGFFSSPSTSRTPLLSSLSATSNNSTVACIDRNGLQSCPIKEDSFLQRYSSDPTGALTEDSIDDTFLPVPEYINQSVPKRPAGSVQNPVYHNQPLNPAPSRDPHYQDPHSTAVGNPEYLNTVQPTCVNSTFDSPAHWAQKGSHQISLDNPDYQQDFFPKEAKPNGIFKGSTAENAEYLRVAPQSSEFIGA

Turning to `Cc1ccc(S[C@]2(C(=O)O)CC(=O)N(Cc3ccccc3)[C@@H]2c2ccc(CO)cc2)cc1`, the composite z-score was 0.191 in assay [1]; 1.88 in assay [5]; -0.0953 in assay [7]; -0.674 in assay [8]; -0.0738 in assay [9]; -0.136 in assay [10]. The composite z-score in assay [11] is -0.844; in assay [12], 0.638; in assay [13], 0.899; in [15], -0.0355; in assay [16], 0.132; in assay [17], -0.289. Further, the results for the composite z-score in [18], in assay [19] and in [20] were -0.0951, -0.304 and 1.04, respectively. The z-score was -0.179 (inactive) in assay [2]; -2.58 (inactive) in [3]; 0.215 (inactive) in [4]; 2.49 (inactive) in assay [6]; -0.718 (inactive) in assay [14].

Take `COc1cccc([C@@H]2[C@@H](C)CC[C@H]3C(=O)N(C)[C@@H](C(C)C)C(=O)N23)c1`: the composite z-score in [1] was -0.652; in assay [5], 0.21; in assay [7], -0.0113; in assay [8], 0.375; in assay [9], 0.374; in [10], -0.111. Further, the composite z-score in [11] is 0.516; in assay [12], -0.22; in assay [13], -0.532; in assay [15], 0.266; in assay [16], 0.649; in assay [17] it was 0.418. Further, the figures for the composite z-score in assay [18], in assay [19] and in [20] were 0.472, 0.782 and 0.428, respectively. The z-score in assay [2] was -0.0534 (inactive); in assay [3], -0.719 (inactive); in assay [4], 0.369 (inactive); in [6], 0.652 (inactive); in assay [14] it was 0.223 (inactive).

In the case of `COc1cc(Cc2cc3c(c(CCc4ccccc4)n2)[Si](C(C)C)(C(C)C)OC3)cc(OC)c1OC`, the composite z-score was 0.735 in [1]; -0.244 in assay [5]; -0.184 in assay [7]; 0.684 in assay [8]; 0.483 in [9]; 0.286 in assay [10]. Also, the composite z-score in assay [11] is -0.132; in assay [12], -0.106; in assay [13], -0.471; in [15], 0.367; in [16], -0.034; in assay [17] it was 0.0831. In addition, the composite z-score in [18] is 0.499; in assay [19] it was 0.164; in [20], 0.679. In addition, the z-score in assay [2] is 0.238 (inactive); in assay [3], -0.226 (inactive); in [4], 0.0563 (inactive); in assay [6], -1.02 (inactive); in assay [14] it was -0.212 (inactive).

For the compound `COCCOC(=O)N1C(=O)[C@@]2(c3cc(C#CC4=CCCCC4)ccc31)[C@H](C(=O)NC[C@H](O)c1ccccc1)[C@H]1C(=O)O[C@H](c3ccccc3)[C@H](c3ccccc3)N1[C@@H]2c1ccccc1OCCO`, the composite z-score in [1] is 1.56; in [5] it was 1.91; in assay [7], 0.306; in assay [8], 1.13; in [9], 1.07; in [10] it was -0.0316. The composite z-score in assay [11] was determined as 1.28; in assay [12] it was 0.659; in assay [13], 0.635; in assay [15] it was 0.533; in [16], 1.05; in assay [17], 0.366. For the same compound, the composite z-score in [18] was determined as 1.08; in assay [19], 0.599; in assay [20] it was 1.13. Besides, the z-score in [2] is 2.24 (inactive); in assay [3] it was 1.79 (inactive); in assay [4], 4.71 (inactive); in assay [6], -0.0963 (inactive); in assay [14], -1.5 (inactive).

As for `N#Cc1ccc(NN2C(C(O)c3ccc(I)cc3)C=CC3C(=O)N(c4ccccc4)C(=O)C32)cc1` (stereo not given), the composite z-score is 1.16 in [1]; 3.47 in assay [5]; 0.247 in assay [7]; -0.0788 in [8]; 1.07 in assay [9]; 0.0601 in [10]. Moreover, the composite z-score in [11] came to 1.13; in [12], 0.124; in assay [13], 1.03; in assay [15], 0.549; in assay [16] it was 0.656; in assay [17] it was 0.0977. The composite z-score in assay [18] is 0.421; in assay [19], -0.337; in [20] it was 0.462. The z-score in [2] is 0.647 (inactive); in assay [3], 2.19 (inactive); in [4] it was 3.88 (inactive); in [6] it was -1.38 (inactive); in assay [14], 2.17 (inactive).

Consider `Cc1ccc(S(=O)(=O)N2[C@@H](c3ccccc3)C(C(=O)O)=CC[C@H]2c2ccccc2)cc1`, for which the composite z-score in assay [1] is -0.116; in [5], 3.4; in assay [7], -0.0096; in assay [8] it was -0.208; in assay [9], 0.622; in assay [10] it was 0.0731. Moreover, the composite z-score in assay [11] was 0.0714; in assay [12], 0.153; in [13], 0.431; in assay [15], 0.476; in [16], -0.0481; in [17], 0.197. Further, the composite z-score in assay [18] is 0.169; in assay [19] it was -0.454; in assay [20] it was 0.512. Further, the z-score in assay [2] was -0.12 (inactive); in [3], -0.422 (inactive); in [4] it was 0.0034 (inactive); in [6] it was -1.76 (inactive); in assay [14] it was -0.258 (inactive).

Turning to `C=C(C(=O)CC[C@H](OC(=O)c1ccccc1-c1ccccc1C(=O)O)c1ccc(CO)o1)C(C)C`, the composite z-score was 1.33 in [1]; 0.662 in assay [5]; -0.19 in [7]; 1.67 in assay [8]; 0.951 in assay [9]; -0.101 in assay [10]. The composite z-score in [11] is 0.75; in assay [12], -0.209; in [13], -0.558; in assay [15] it was 1.45; in assay [16] it was 0.914; in assay [17], -0.0997. The figures for the composite z-score in assay [18], in assay [19] and in assay [20] were 0.858, 0.568 and 0.664, respectively. Also, the z-score in [2] was 1.44 (inactive); in [3] it was -0.197 (inactive); in [4], 0.782 (inactive); in assay [6] it was -0.309 (inactive); in assay [14] it was -0.107 (inactive).
